# Measured values reported in PubChem BioAssay AID493170 (National Center for Advancing Translational Sciences (NCATS), 2011).
# Results filed as inconclusive are left out. Calls of active or inactive are those of the source. The call rests on the fitted dose curve; in most records, active means well fitted inhibition curve with a large enough effect; inconclusive means small, poorly fitted or top-dose-only effect, or effect the other way; inactive means flat fitted curve, though single readings scatter.
# Molecular target: Ubiquitin carboxyl-terminal hydrolase 2 (Homo sapiens) (UniProt O75604)
# Sequence (O75604 whole entry, looked up): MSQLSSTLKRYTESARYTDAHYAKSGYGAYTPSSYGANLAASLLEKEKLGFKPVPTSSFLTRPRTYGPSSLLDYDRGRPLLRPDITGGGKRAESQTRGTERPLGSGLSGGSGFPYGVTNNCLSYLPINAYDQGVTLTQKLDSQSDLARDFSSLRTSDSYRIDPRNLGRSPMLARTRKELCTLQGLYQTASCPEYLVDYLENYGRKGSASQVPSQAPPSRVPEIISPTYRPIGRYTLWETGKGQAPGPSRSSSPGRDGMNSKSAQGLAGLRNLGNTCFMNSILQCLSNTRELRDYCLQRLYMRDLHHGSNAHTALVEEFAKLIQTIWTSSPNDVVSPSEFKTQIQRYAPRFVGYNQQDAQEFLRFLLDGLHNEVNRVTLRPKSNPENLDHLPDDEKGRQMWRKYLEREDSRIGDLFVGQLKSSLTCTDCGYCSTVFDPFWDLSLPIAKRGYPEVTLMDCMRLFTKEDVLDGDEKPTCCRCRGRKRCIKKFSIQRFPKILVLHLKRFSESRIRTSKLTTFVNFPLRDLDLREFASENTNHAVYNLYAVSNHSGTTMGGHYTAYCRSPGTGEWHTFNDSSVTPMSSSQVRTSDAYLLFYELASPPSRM
# Assay: Ub-rhodamine 110 based assay for inhibitors Ubiquitin-specific Protease USP2a; further: nearly all actives have a fitted effect of over 50% in size
# Conditions: USP2a Ub-rhodamine110 cleavage, fluorescence; series mostly up to 38.3 µM; activity change, negative = inhibition: at the top concentration
# Method in brief: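 5 nM USP2a preincubated with compounds for 30 min at RT in 20 mM Tris-HCl pH 8.0, 2 mM CaCl2, 2 mM beta-mercaptoethanol, 0.05% CHAPS. Cleavage of 150 nM Ub-rhodamine 110 read kinetically (Ex 485/Em 531) for 7 min.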
# On the % scale 0 is the no-effect control and ±100 the full control effect; potency means the concentration at half of the fitted maximal effect.
SMILES,Potency,"activity change, negative = inhibition"
Cc1ccc([C@H]2C(C(=O)O)=CC[C@@H](c3ccc(Cl)cc3)N2S(=O)(=O)c2ccc(C)cc2)cc1,11.2 µM (active),–
COCCn1c(CN(Cc2ccccc2)Cc2ccccc2)nc2c1c(=O)n(C)c(=O)n2C,–,-16.8% (inactive)
CC(C)N(C(=O)c1sc2cc([N+](=O)[O-])ccc2c1Cl)C(C)C,–,9.71% (inactive)
CCc1cc2c(=O)c(-n3cnc4ccccc43)coc2cc1O,–,3.66% (inactive)
Cc1cc2c(c(=O)n1CC1CCCO1)C(c1ccco1)C(C#N)=C(N)O2 (centres undefined),–,0.369% (inactive)
COc1ccc(C(=O)OCC(=O)c2c[nH]c3ccccc23)c(OC)c1,–,-10.9% (inactive)
Nc1cc(=O)[nH]c(SCc2cccc(Cl)c2)n1,–,-1.45% (inactive)
C=CC[C@H](CC(=O)N[C@H](CO)Cc1ccccc1)C(=O)N[C@H](COC(=O)[C@@H](CC=C)CC(=O)OC(C)(C)C)Cc1c[nH]c2ccccc12,–,-11.3% (inactive)
CC1(C)Cc2c(C#N)c(N3CCN(C(=O)c4ccco4)CC3)nc(-c3ccco3)c2CS1,8.91 µM (active),–
CCCn1c(NC(=O)c2ccc(Br)cc2)nc2ccccc21,–,0.793% (inactive)
Cc1nn(CC(=O)Nc2cccc(S(N)(=O)=O)c2)c(C)c1[N+](=O)[O-],–,-4.84% (inactive)
Cc1ccc(/C(N)=N/OC(=O)Oc2ccccc2)cc1,–,-15.3% (inactive)
O=C(O)C1CCN1C1CCCCC1 (centres undefined),–,-9.55% (inactive)
O=C(O)c1cccc(-n2cccc2/C=C2/NC(=O)N(c3ccc(Cl)cc3)C2=O)c1,4.47 µM (active),–
c1ccc(CN2CCN(CCOCCOc3cccc4ccccc34)CC2)cc1,–,-6.82% (inactive)
CCc1cc2cccc(C)c2nc1SCC(=O)N1CCN(C(=O)c2ccco2)CC1,–,-16.4% (inactive)
C=CCn1c(N)c(C(=O)NCc2cccnc2)sc1=S,–,4.72% (inactive)
CC(C)c1ccc(C2=C(O)c3ccccc3C(=O)C2=O)cc1,–,-1.3% (inactive)
O=C(NN1C(=O)/C(=C/C=C/c2ccco2)SC1=S)c1ccncc1,10 µM (active),–
COc1cccc(-n2c(SCc3cc(=O)oc4cc(O)c(O)cc34)nc3ccccc3c2=O)c1,1.58 µM (active),–

SMILES,Potency,"activity change, negative = inhibition"
CN1CCN(CCCCOc2ccc(F)cc2)CC1,–,-2.66% (inactive)
O=S(=O)(Nc1ccc(O)c(Sc2nc3ccccc3s2)c1)c1cccc2ccccc12,10 µM (active),–
COc1ccc(Cc2nnc(NC(=O)Cc3cccs3)s2)cc1,1.41 µM (active),–
C=CC[C@@H](CC(=O)N(CCO)Cc1ccccc1)C(=O)NCCOC(=O)[C@H](CC=C)CC(=O)OC(C)(C)C,–,2.02% (inactive)
CC(C)CC(=O)Nc1cccc(-c2nc3ccccc3o2)c1,–,4.76% (inactive)
Cc1n[nH]c(C)c1S(=O)(=O)N1CCCC(C(=O)Nc2nccs2)C1 (centres undefined),–,19.5% (inactive)
COC(=O)CC1Oc2ccc(C)cc2NC1=O (centres undefined),–,-1.3% (inactive)
CC(C)OCCCNC(=O)c1c(N)n(/N=C/c2ccccn2)c2nc3ccccc3nc12,–,-3.72% (inactive)
Cc1ccc(C2=N/C(=C\c3c(C)nn(-c4ccccc4)c3N3CCCC3)C(=O)O2)cc1,–,20.2% (inactive)
N#CNC(=Nc1cccc(F)c1)SCc1cccc(F)c1,–,-0.241% (inactive)
CC(C)(C)OC(=O)C[C@H]1C/C=C\C[C@H](CC(=O)N(CCO)Cc2ccccc2)C(=O)NC[C@H](c2ccccc2)OC1=O,–,-3.48% (inactive)
O=C(O)CP(=O)(c1ccccc1)c1ccccc1,–,-4.26% (inactive)
CCCCOC1(c2ccccc2)NC(=S)NN=C1c1ccccc1 (centres undefined),–,-3.04% (inactive)
CCn1c(=O)c(C(=O)Nc2ccccc2S(N)(=O)=O)c(O)c2ccccc21,5.62 µM (active),–
O=C(NCCc1ccccc1)c1ccc2nc(-c3ccco3)c(-c3ccco3)nc2c1,5.01 µM (active),–
Cc1cccc2c1N(CCCOc1ccc(C(C)(C)C)cc1)C(=O)C2=O,–,-18.2% (inactive)
COc1ccc(CCn2c(O)cc3nn(-c4nc5ccccc5s4)c(=O)c-3c2C)cc1,5.62 µM (active),–
O=[N+]([O-])c1ccc2nc(C(O)C(O)c3nc4ccc([N+](=O)[O-])cc4[nH]3)[nH]c2c1 (centres undefined),11.2 µM (active),–
CCC(=O)c1ccc(OCC(=O)NC2CCN(Cc3ccccc3)CC2)cc1,–,-5.4% (inactive)
